Pf Dd2 growth = inhibitors of Plasmodium falciparum Dd2 growth. P. falciparum Dd2 growth, SYBR Green, 72 h; active compounds read low. activity change, % at 10 µM. actives 2.3% (n = 94,000); in the data active means activity change below about -80%; inconclusive means no clear call, values can overlap the other calls
T cruzi growth-1 = T. cruzi proliferation inhibition; T. cruzi beta-gal in NIH3T3, GalScreen luminescence, 90 h; inhibition, % at 8.34 µM; actives 5.9% (n = 77,000);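 active means mean inhibition above about 93%, with at least 55% of replicates each passing it, limit read from the data, passing the limit was not always enough; inconclusive means only one of those two conditions holds; inactive means neither condition holds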
C diff HTS = C. difficile growth inhibition; Clostridium difficile clinical isolate growth, OD600, 24 h; active compounds read low; growth activity, negative = inhibition, % at 16 µg/mL (by protocol); actives 0.25% (n = 86,000); AID 1259249;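 active means mean growth activity at or below -80% and every replicate also at or below -80%; inconclusive means mean at or below -80% but some replicate above -80%; inactive means mean growth activity above -80%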;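 further: 0% = DMSO wells and -100% = levofloxacin 16 µg/mL wells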
T cruzi growth-2 = inhibitors of T. cruzi proliferation | inhibition, % at 8.35 µM | shares compounds with T cruzi growth-1 | T. cruzi beta-gal in NIH3T3, GalScreen luminescence, 90 h | actives 72% (n = 5,600) | AID 651739;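 active means mean replicate inhibition above about 95% and at least 55% of replicates individually reaching it, limit read from the data; inconclusive means only one of the two criteria is met; inactive means neither criterion is met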
T cruzi growth-3 = Trypanosoma cruzi proliferation inhibition | shares compounds with T cruzi growth-1 | T. cruzi beta-gal in NIH3T3, GalScreen luminescence, 90 h | inhibition, % at 2.09 µM | actives 21% (n = 5,600) | AID 651740;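 active means mean inhibition above about 95%, with at least 55% of replicates also reaching it, limit read from the data; inconclusive means meets just one of the two conditions; inactive means meets neither condition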;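 further: plate controls were neutral control median for no effect and positive control median for full effect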
NIH3T3 tox = NIH/3T3 (mouse) viability loss; NIH/3T3 viability, CellTiter-Glo ATP luminescence, 90 h; cytotoxicity (signal decrease), % at 8.35 µM; AID 651742; actives 14% (n = 5,600); shares compounds with T cruzi growth-1;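 active means mean signal decrease across replicates above about 35% based on untreated-well scatter, with enough replicates individually passing, limit read from the data; inconclusive means no rule stated though some were filed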;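 further: 0% = median of neutral control wells and 100% = median of positive control wells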
NIH3T3 tox 2 = kills mouse NIH/3T3 fibroblasts. shares compounds with T cruzi growth-1. NIH/3T3 viability, CellTiter-Glo ATP luminescence, 90 h. inhibition, % at 24.9 µM. actives 56% (n = 5,600);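 active means mean loss of cell viability signal at or above a set limit, and enough replicates individually reaching it; inconclusive means meets only the mean limit or only the replicate share; inactive means meets neither condition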;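 further: 0% = median of neutral control wells and 100% = median of positive control wells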
The depositor's hits bear a star; u = inconclusive; x = no result given. A selection: hits, their analogues and other compounds. The true share with any hit is near 6.7%.

SMILES | Pf Dd2 growth | T cruzi growth-1 | C diff HTS | T cruzi growth-2 | T cruzi growth-3 | NIH3T3 tox | NIH3T3 tox 2
CCCNC(=O)N1CC2(CCN(Cc3cccc(OC)c3)CC2)c2c(n(C)c3cc(OC)ccc23)[C@H]1CO | -72 | x | 1 | x | x | x | x
C[C@@H]1CN([C@@H](C)CO)C(=O)c2cccc(NC(=O)Nc3ccc(C(F)(F)F)cc3)c2O[C@@H]1CN(C)Cc1ccc2c(c1)OCO2 | -30 | u | x | 105* | 13 | -7 | 104*
COc1ccc2c3c(n(C)c2c1)[C@@H](CO)NCC31CN(C(=O)Nc2ccc(F)cc2F)C1 | -24 | x | 2 | x | x | x | x
O=C(Nc1cccc(F)c1)N1C[C@@H]2[C@H](c3ccccc31)[C@H](CO)N2C(=O)c1cccnc1 | 2 | 10 | 11 | x | x | x | x
OC[C@@H]1[C@H]2c3ccccc3OC1(CO)N=C1SCc3ccccc3CN12 | x | x | -1 | x | x | x | x
Cc1ccccc1S(=O)(=O)N1[C@H](C#N)[C@H](c2ccc(-c3ccc(F)cc3)cc2)[C@H]1CO | -14 | 101* | 11 | 101* | 91 | u | 31*
C[C@H]1CN([C@@H](C)CO)C(=O)c2cc(C#CCN(C)C)cnc2O[C@@H]1CN(C)Cc1ccccc1F | -41 | 52 | -1 | x | x | x | x
C[C@@H]1CN([C@H](C)CO)C(=O)c2cc(NC(=O)Nc3cccc4ccccc34)ccc2O[C@H]1CN(C)Cc1ccccc1 | -20 | 54 | 1 | x | x | x | x
COc1ccc(CN(C)C[C@@H]2OCCCC[C@@H](C)Oc3ccc(NC(=O)Nc4ccc(F)cc4)cc3C(=O)N([C@H](C)CO)C[C@H]2C)cc1 | -63 | u | 16 | 97* | 111* | 26 | 105*
CNC[C@H]1Oc2ncc(C#CC3(O)CCCC3)cc2C(=O)N([C@H](C)CO)C[C@H]1C | -14 | x | -3 | x | x | x | x
CC(C)C#Cc1ccc([C@@H]2[C@@H](C#N)N(C(=O)C3CCC3)[C@H]2CO)cc1 | -6 | u | -15 | 101* | 77 | 20 | 33*
C[C@H](CO)N1C[C@H](C)[C@H](CN(C)C(=O)Nc2cccc3ccccc23)OCCCC[C@H](C)Oc2ccc(N(C)C)cc2C1=O | -59 | 59 | -12 | x | x | x | x
C[C@H](CO)N1C[C@H](C)[C@@H](CN(C)S(C)(=O)=O)Oc2ncc(C#CC3CCCC3)cc2C1=O | -9 | x | -3 | x | x | x | x
C[C@@H]1CCCCO[C@@H](CN(C)C(=O)Nc2ccccc2)[C@@H](C)CN([C@@H](C)CO)C(=O)c2cc(NC(=O)Cc3ccccc3)ccc2O1 | -34 | 36 | x | x | x | x | x
Cc1noc(C)c1NC(=O)N1C[C@@H](O)COC[C@H]2O[C@@H](CC(=O)NCC3CC3)CC[C@@H]21 | x | u | -1 | -14 | 11 | -19 | -16
CCCNC(=O)C[C@H]1C[C@H]2c3cc(NC(=O)Nc4ccccc4)ccc3O[C@H]2[C@@H](CO)O1 | 4 | 11 | 0 | x | x | x | x
C[C@H](CO)N1C[C@H](C)[C@H](CN(C)C(=O)CN2CCOCC2)Oc2ncc(-c3cncnc3)cc2C1=O | 16 | x | 4 | x | x | x | x
N#C[C@H]1[C@H](c2ccc(-c3cncnc3)cc2)[C@@H](CO)N1C(=O)C1CCC1 | -1 | 86 | -4 | x | x | x | x
O=C(Nc1cc(F)ccc1F)N1CCCCN2[C@H](CO)[C@H](c3ccc(-c4cccnc4)cc3)[C@H]2C1 | -45 | 104* | 1 | 101* | 59 | -25 | u
C[C@@H]1CN([C@H](C)CO)S(=O)(=O)c2ccc(C#CC3CC3)cc2O[C@H]1CN(C)CC1CCOCC1 | -10 | u | -4 | 101* | 27 | 50* | 91*
COC(=O)C[C@H]1CC[C@@H]2[C@@H](COc3ccc(NC(=O)c4cccc(Cl)c4)cc3C(=O)N2C)O1 | x | 31 | 5 | x | x | x | x
COc1cccc(C#Cc2cnc3c(c2)C(=O)N([C@H](C)CO)C[C@H](C)[C@@H](CN(C)C)O3)c1 | -62 | 47 | 12 | x | x | x | x
C[C@H](CO)N1C[C@H](C)[C@H](CN(C)C(=O)Nc2cccc3ccccc23)OCCCC[C@H](C)Oc2ccc(NC(=O)Nc3ccc(F)cc3)cc2C1=O | -48 | u | -3 | 101* | 71 | 0 | 0
CS(=O)(=O)N1[C@H](CO)[C@H](c2ccc(C#Cc3cccc(F)c3)cc2)[C@@H]1C#N | -1 | 89 | 15 | x | x | x | x
C/C=C/c1ccc([C@H]2[C@@H](CO)N3CCCCN(S(=O)(=O)c4cccc(C)c4)C[C@H]23)cc1 | -72 | 102* | 17 | 101* | 90 | 18 | 104*
SMILES | Pf Dd2 growth | T cruzi growth-1 | C diff HTS | T cruzi growth-2 | T cruzi growth-3 | NIH3T3 tox | NIH3T3 tox 2
C/C=C/c1ccc2c(c1)O[C@H](CN(C)C(=O)Nc1ccccc1)[C@H](C)CN([C@H](C)CO)S2(=O)=O | 6 | 68 | 9 | x | x | x | x
C[C@H](CO)N1C[C@H](C)[C@@H](CN(C)Cc2ccc3c(c2)OCO3)OCCCC[C@H](C)Oc2ccc(NC(=O)Nc3cccc4ccccc34)cc2C1=O | -67 | u | x | 103* | 111* | 33 | 42*
O=C(Nc1ccccc1)N1CCCCN2[C@H](CO)[C@@H](c3ccc(-c4ccncc4)cc3)[C@@H]2C1 | 1 | 71 | 4 | x | x | x | x
COc1ccc2c3c(n(C)c2c1)[C@H](CO)N(C(=O)C1CC1)CC31CCN(C(=O)CN(C)C)CC1 | -78 | x | -3 | x | x | x | x
C[C@@H]1CCCCO[C@@H](CN(C)Cc2ccc3c(c2)OCO3)[C@H](C)CN([C@@H](C)CO)C(=O)c2cc(NC(=O)Nc3ccc(C(F)(F)F)cc3)ccc2O1 | -60 | u | -70 | 99* | 111* | 31 | 53*
COc1ccc2c3c(n(C)c2c1)[C@@H](CO)N(C(=O)C1CC1)CC31CN(C(=O)CN(C)C)C1 | -68 | x | 6 | x | x | x | x
COc1ccccc1NC(=O)N(C)C[C@@H]1Oc2ncc(C#CCC(C)C)cc2C(=O)N([C@@H](C)CO)C[C@H]1C | -69 | 104* | -4 | 106* | 63 | -5 | 3
N#C[C@@H]1[C@H](c2ccc(-c3ccc(F)cc3)cc2)[C@@H](CO)N1c1nc(-c2ccccc2)cs1 | -21 | x | -6 | x | x | x | x
Cc1cccc(-c2ccc(C3[C@@H]4CN(C(=O)Nc5ccccc5)C[C@H]3N4)cc2)c1 (stereo partly drawn) | -15 | x | 55 | x | x | x | x
O=C(NC1Cc2ccccc2C1)[C@H]1[C@H](CO)[C@H]2Cn3c(cccc3=O)[C@@H]1N2C(=O)CC1CC1 | x | -29 | 8 | x | x | x | x
C[C@@H]1CCCCO[C@H](CN(C)Cc2ccc(C(=O)O)cc2)[C@H](C)CN([C@H](C)CO)C(=O)c2cc(NC(=O)Nc3cccc4ccccc34)ccc2O1 | -53 | 22 | -3 | x | x | x | x
C[C@@H]1CN([C@@H](C)CO)S(=O)(=O)c2ccc(/C=C/c3ccccc3)cc2O[C@@H]1CN(C)C(=O)Nc1ccc(F)cc1 | -89* | 123* | -2 | 102* | 104* | 32 | 48*
